Compound activity as filed in PubChem.
Shown are actives, neighbours in structure and some others; about 3% of the full set was active somewhere.
Nrf2 ARE act – activates Nrf2 signaling; 0.31% of 410,000 active; AREc32 ARE-luciferase reporter (MCF7-derived line), luminescence, 24 h; Potency, µM (titrated, usually from 46.1 µM), inactives show top-dose activation, usual class: activators; further: % of control where 0% means no effect; nearly all actives have a fitted effect of over 65% in size
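AREc32 cells carrying an ARE-driven firefly luciferase, 1000 cells/well in OPTI-MEM with 5% FBS, dosed after overnight attachment and incubated 24 hr at 37 deg C. Steady-Glo luminescence read after 30 min at RT.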
GALK inh – blocks human galactokinase activity; P51570; 0.007% of 270,000 active; Potency, µM (top dose mostly 57.5 µM), for the others: at the top dose activity change, negative = inhibition, usual class: inhibitors; Purified GALK, Kinase-Glo residual ATP luminescence; further: on the % scale 0 is the no-effect control and ±100 the full control effect
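Kinase-Glo Plus luminescence measured ATP left after a 1 h room-temperature reaction. The reaction used 5 nM GALK, 100 uM galactose and 35 uM ATP at pH 8.0 (20 mM HEPES, 5 mM MgCl2, 60 mM NaCl, 1 mM DTT, 0.01% BSA).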
TrxR1 substrate – rat thioredoxin reductase 1 substrate activity; O89049; purified TrxR1 substrate turnover, NADPH consumption readout; Potency, µM (titrated, usually from 114 µM), for inactives: at the highest dose activity change, negative = substrate turnover; 0.01% of 390,000 active; AID 588456; further: on the % scale 0 is the no-effect control and ±100 the full control effect; nearly all actives have a fitted effect of over 50% in size
Target sequence (O89049 whole entry, looked up): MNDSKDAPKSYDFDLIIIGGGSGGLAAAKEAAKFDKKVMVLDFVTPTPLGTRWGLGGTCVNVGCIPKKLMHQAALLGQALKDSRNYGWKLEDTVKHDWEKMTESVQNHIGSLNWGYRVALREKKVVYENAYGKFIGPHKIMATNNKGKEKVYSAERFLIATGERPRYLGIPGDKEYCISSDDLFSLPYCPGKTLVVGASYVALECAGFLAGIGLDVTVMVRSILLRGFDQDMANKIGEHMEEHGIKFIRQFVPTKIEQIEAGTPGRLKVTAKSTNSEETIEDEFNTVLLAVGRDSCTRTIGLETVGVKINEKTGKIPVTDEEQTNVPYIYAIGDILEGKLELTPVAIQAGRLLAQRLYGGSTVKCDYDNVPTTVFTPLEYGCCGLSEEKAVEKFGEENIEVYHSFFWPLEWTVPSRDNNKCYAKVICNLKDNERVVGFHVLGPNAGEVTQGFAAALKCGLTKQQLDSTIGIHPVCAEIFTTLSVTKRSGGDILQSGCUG
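Rat TrxR1, dispensed at 90 nM, was prereduced with 400 uM NADPH (final) for 5 min at ~22 deg C, then incubated with compound 15 min before 400 uM selenite. A first-read NADPH fluorescence drop versus no-compound background flagged substrates.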
Nrf2 inh – Nrf2 pathway inhibition; A549 ARE-Fluc reporter, luciferase luminescence, 18-24 h; Potency, µM (series often up to 46 µM), for the others: at the highest dose activity change, negative = inhibition, actives largely listed as inhibitors; 2.1% of 360,000 active; AID 504444; further: on the % scale 0 is the no-effect control and ±100 the full control effect; nearly all actives have a fitted effect of over 60% in size
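Two sequential reads on A549 ARE_Fluc cells exposed to compound for 18-24 h: a CellTiter-Fluor fluorescence read for viability, then a luciferase luminescence read for Nrf2/ARE activity.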
A549 viability – kills or reduces viability of A549 cells in Nrf2 counter-screen; Potency, µM (doses to about 46 µM), inactives show at the top dose activity change, negative = cytotoxicity, usual class: inhibitors; A549 ARE-Fluc cells, CellTiter-Fluor viability, 18-24 h; 0.16% of 390,000 active; AID 504648; further: on the % scale 0 is the no-effect control and ±100 the full control effect
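Cytotoxicity counterscreen: CellTiter-Fluor fluorescence was measured in A549 ARE_Fluc cells after 18-24 h of compound exposure in a concentration series. The subsequent BugLite luminescent read reports ARE-luciferase activity.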
TrxR1 inh – rat TrxR1 inhibition. recombinant rTrxR1, NADPH fluorescence consumption, selenite substrate. Potency, µM (series often up to 114 µM), for the others: top-dose activity change, negative = inhibition, usual class: inhibitors. 1% of 390,000 active; further: on the % scale 0 is the no-effect control and ±100 the full control effect; nearly all actives have a fitted effect of over 65% in size
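Rat TrxR1 (90 nM in the dispensed reagent) was pre-reduced with 400 uM NADPH for 5 min at room temperature, then incubated with compound for 15 min. After 400 uM selenite was added, NADPH fluorescence (Ex 340/Em 450 nm) was followed for 8 min.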
An asterisk follows results filed as active; ? = inconclusive; . = no result given; ! = a repeat was not active; [ ] = dose if it differs, or a comment. The call rests on the fitted dose curve; in most records, active means well fitted curve in the direction sought with a large enough effect; inconclusive means small, poorly fitted or top-dose-only effect, or another doubt; inactive means no such curve, though single readings can be large; an effect the other way counts as inactive or inconclusive. Potency means the concentration at half of the fitted maximal effect.

SMILES	Nrf2 ARE act	GALK inh	TrxR1 substrate	Nrf2 inh	A549 viability	TrxR1 inh
COc1ccc(C(=O)CCN2CCN(c3ccccc3F)CC2)cc1	-2%	2%	4%	0%	6%	1.6µM*
COc1ccc(C(C(=O)NC(C)(C)C)N(C(=O)CCC(=O)Nc2cc(C)on2)c2cccc(F)c2)cc1 (configuration not stated)	0%	-1%	-3%	-28%	-4%	12%
CCN(CC)CCOC(=O)c1ccc(NC(=O)c2cc3c(s2)-c2ccccc2OC3)cc1	7%	.	152%	?	?	3%
O=C(CN1CCC(c2nc3ccccc3s2)CC1)NCc1cccs1	4%	1%	0%	7.3µM*	-2%[1.84 µM]	0%
CCN(c1ccccc1)S(=O)(=O)c1ccc(C(=O)Nc2nnc(COC)o2)cc1	-1%	-1%	-9%	23µM*	-16%	-14%
CCCN1CNc2c(c(=O)[nH]c(=S)n2CCc2ccc3c(c2)OCCO3)C1	.	.	-6%	-9%	0%	-21%
C=CC[C@@H](CC(=O)N(CCO)Cc1ccccc1)C(=O)N[C@@H](COC(=O)[C@@H](CC=C)Cc1ccc(F)cc1)Cc1ccccc1	-5%	.	-5%	23µM*	?	33%[57.1 µM]
O=C1C(Cl)=C(NCCCO)C(=O)c2ccccc21	0%	-1%	-13%	.	-20%	-18%
Cc1ccc(/C=C/C(=O)OCC(=O)Nc2ccc3[nH]c(=O)[nH]c3c2)o1	?	.	0%	-2%	-3%	?
C=CCn1c(SCC(=O)NC2CCCC2)nc2scc(-c3ccco3)c2c1=O	8%	0%	-3%	-5%	0%	35µM*
Cc1ccc(OCC(=O)Nc2ccncc2)cc1	-1%	0%	4%[57.1 µM]	?	4%	2%[57.1 µM]
O=S(=O)(Nc1cc(Cl)ccc1-n1cncn1)c1ccccc1Cl	0%	.	-8%	?	1%	-17%
O=S(=O)(c1ccc(NC2CCCc3ccccc32)nc1)N1CCOCC1 (configuration not stated)	0%	1%	6%	-26%	-13%	11%
CCOC(=O)N1CCN(c2ccc(S(=O)(=O)N(Cc3ccccc3)Cc3ccccc3)cn2)CC1	2%	1%	14%	16µM*	-16%	23%
O=C(N/N=C(\Cc1ncc[nH]1)c1ccccc1)c1ccccc1	.	-2%	.	.	.	.
c1ccc(-c2noc(CSc3nnc(Cc4cccs4)n3-c3ccccc3)n2)cc1	4%	0%	-4%[57.1 µM]	?	-14%	4%[57.1 µM]
Cc1csc2c(N3CCN(C(=O)Nc4ccc(Cl)c(Cl)c4)CC3)ncnc12	3%	.	2%	21µM*	-16%	27%
COc1cccc2cc(C(=O)C3=C(O)C(=O)N(CCN(C)C)C3c3ccc(F)cc3)oc12 (configuration not stated)	0%	1%	-2%	-3%	-15%	-17%
CCn1c(CN2CCC(C)CC2)nc2cc(NC(=O)COc3ccc(Cl)c(C)c3)ccc21	1%	.	-7%	15µM*	?	17%
COc1cccc(-n2nnnc2S(C)(=O)=O)c1	?	1%	5%	10µM*	?	3.2µM*
Cc1nc2ccccc2n1CCOc1ccccc1	0%	-7%	7%	15µM*	-3%	2%[57.1 µM]
C=CC[n+]1c(-c2ccc(OCC)cc2)csc1NNC(=O)Nc1ccccc1	13%	0%	-3%[57.1 µM]	15µM*	-6%	22%
COc1ccc(CNC(=O)CCc2nc3cccnc3n2Cc2ccccc2)cc1	0%	.	-6%	5%	6%	-2%
CC(=O)N1CCN(CC(=O)Nc2ccccc2Sc2ccc(Cl)cc2)CC1	5%	-4%	2%	-9%	-2%	-8%
COc1ccc(-c2nc(-c3ccccc3)c(-c3cc([N+](=O)[O-])ccc3C)[nH]2)cc1O	4%	-4%	0%	1%	-22%	10%
SMILES	Nrf2 ARE act	GALK inh	TrxR1 substrate	Nrf2 inh	A549 viability	TrxR1 inh
Cc1c(C#N)c(NC(=O)CCl)n(Cc2cccs2)c1C	?	1%	9%	15µM*	?	3.5µM*
O=C1S/C(=C/c2ccc(N3CCOCC3)o2)C(=O)N1Cc1c(F)cccc1Cl	3%	-2%	-10%	?	.	8.9µM*
COc1ccc(-c2nc3sc(CCNC(=O)c4cc(OC)c(OC)c(OC)c4)c(C)n3n2)cc1	1%	.	3%[57.1 µM]	.	-14%	21%[57.1 µM]
CCCNS(=O)(=O)c1ccc(N2CCCC2=O)c([N+](=O)[O-])c1	0%	0%	1%	27%	-4%	-1%
CCCCCCCN(C(=O)CCl)c1cccc(C)c1	28%	-1%	4%	12%	3%	40µM*
COc1ccc(C(=O)N(Cc2cccs2)Cc2cccs2)c(O)c1	.	.	.	24%	2%	.
Cc1ccccc1S(=O)Cc1ccc(C(=O)NCc2ccccc2Cl)o1 (configuration not stated)	-1%	.	2%	-23%	0%	26%
CNc1oc(/C=C/c2ccccc2)nc1C#N	2.8µM*	.	643%	?	5%	138%
Cc1cc(NS(=O)(=O)c2ccc(NC(=S)NC(=O)c3cccnc3)cc2)no1	0%	7%	-2%[57.1 µM]	-6%	-8%	-11%[57.1 µM]
Clc1ccccc1NN=Cc1ccccn1	7.1µM*	.	.	.	.	.
COc1ccc(C2=Nc3ccc(F)cc3NC(c3cccc(C(F)(F)F)c3)=N2)cc1	0%	.	-3%	-23%	-12%	18%
O=S(=O)(NCCNc1nc(-c2ccco2)nc2ccccc12)c1ccccc1	.	.	.	12%	-3%	.
Cc1cccc(NC(=O)CSc2nc3ccccc3c(=O)n2C)c1C	-1%	.	.	.	.	.
CCOc1ccccc1N/C(=C(/C(Cl)=C(Cl)Cl)[N+](=O)[O-])n1cncn1	10%	1%	-14%	6%	1%	22µM*
O=C(Nc1cc(F)ccc1F)N1CCN(c2ccnc3cc(Cl)ccc23)CC1	3%	1%	1%	16µM*	-2%	-1%
CCNc1ccc(Br)cc(C(=O)/C=C/c2ccc(Cl)cc2Cl)c1=O	?	-5%	0%	26µM*	?	8.9µM*
O=Cc1[nH]c2ccccc2c1N(C(=O)CCl)c1ccccc1	?	3%	6%[57.1 µM]	?	1%	3.5µM*
